Test results reported in PubChem BioAssay AID504832 (National Center for Advancing Translational Sciences (NCATS), 2011).
The whole screen tested about 310,000 compounds, of which about 18,000 (5.8%) were called active. Inconclusive results (about 22%) are left out. Calls follow the shape of the dose curve; as a rule, active = well fitted inhibition curve with a large enough effect; inconclusive = small, poorly fitted or top-dose-only effect, or another doubt; inactive = no such curve, though single readings can be large or run the other way. What follows is part of a selection rich in actives, with near analogues and random picks from the rest. A call without a number means that no potency is given here.
Potency is read from the fitted curve at half-maximal effect.

Assay: Primary qHTS for delayed death inhibitors of the malarial parasite plastid, 48 hour incubation
Conditions: P. falciparum luciferase growth in erythrocytes; series mostly up to 28.7 µM
How it was run: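 Compounds are pin-transferred into medium, infected erythrocytes (2% hematocrit, 0.1% parasitemia final) are added, and plates sit one parasite generation at 37 C in 5% CO2. Detection reagent is then added and luminescence measured.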
For `CC(=O)NC(Cc1c[nH]c2ccccc12)C(=O)NCCc1ccccc1` (stereo unspecified), the Potency was “inactive”. In the case of `CC(C)[C@@H]1COC(c2cccc(C3=N[C@H](C(C)C)CO3)c2)=N1`, the Potency is reported as “inactive”. With `O=S(=O)(NC1CC2CCC1C2)c1ccc(Cl)cc1` (stereo unspecified) the Potency was “inactive”. In the case of `CCC1C(=O)NCCN1C(=O)c1ccc2nc(Cc3ccc(OC)cc3)oc2c1` (stereo unspecified), the Potency is reported as “inactive”. With `Cc1cc(-c2ccc(S(=O)(=O)N3CCN(c4cccc(C(F)(F)F)c4)CC3)s2)on1` the Potency was “inactive”. In the case of `CCn1c(SCC(=O)NC2CC2)nnc1-c1ccccc1OC`, the Potency is reported as “inactive”. For `C#CCOCCOCCOCCNc1nc(N2CCN(C(=O)[C@H](CCC(=O)O)n3cc(C(N)CO)nn3)CC2)nc(N2CCN(C(=O)[C@H](Cc3ccc(O)cc3)n3cc(C(N)[C@H](C)CC)nn3)CC2)n1` (stereo partly specified), the Potency was “inactive”. In the case of `CN1CCN(C(=S)SCC(=O)Nc2ccc(Cl)cc2C(=O)c2ccccc2)CC1`, the Potency is reported as “inactive”. With `O=c1ccn(Cc2ccccc2Cl)cc1` the Potency was “inactive”. For `O=C(c1cc2ccccc2o1)N1CCN(S(=O)(=O)c2ccc(Cl)s2)CC1`, the Potency was 11.7 µM (active). For `CC1C(=O)N(Cc2ccccc2)c2ccccc2N1C(=O)c1ccccc1` (stereo unspecified), the Potency was “inactive”. In the case of `O=C(Cc1ccsc1)N1CCN(S(=O)(=O)c2cc(C(F)(F)F)cc(C(F)(F)F)c2)CC1`, the Potency is reported as “inactive”. In the case of `O=C(NC1CCCC1)C(c1ccc(Cl)cc1)N(C(=O)c1csnn1)C1CC1` (stereo unspecified), the Potency is reported as “inactive”. In the case of `O=C(Nc1cccnc1)c1cccc(S(=O)(=O)N2CCCC2)c1`, the Potency is reported as “inactive”. In the case of `CCOC(=O)c1ccc(NC(=O)c2nc[nH]c2C(=O)NCc2ccccc2)cc1`, the Potency is reported as “inactive”. In the case of `Cc1cc(N/N=C\c2ccc(Br)cc2)nc(-n2nc(C)cc2C)n1`, the Potency is reported as 1.04 µM (active). For `Cc1ccc2nc(SCC(=O)N3CCN(c4ccccc4)CC3)nc(=O)n2c1`, the Potency was “inactive”. In the case of `O=c1c2ccccc2ncn1/N=C/c1ccccc1`, the Potency is reported as “inactive”. For `COc1ccc(C2=NN(C(=O)CSc3nc(=O)n4ccc(C)cc4n3)C(c3ccc(C)cc3)C2)cc1` (stereo unspecified), the Potency was 9.28 µM (active). For `Cc1ccc(S(=O)(=O)N2CCC(C(=O)OCC(=O)N(C)c3ccccc3)CC2)cc1C`, the Potency was “inactive”. With `Cc1cccc2cc(CN(Cc3cccs3)C(c3nnnn3C3CCCC3)C(C)C)c(=O)[nH]c12` (stereo unspecified) the Potency was 2.62 µM (active). For `COCCOC(=O)C1=C(C)NC(=O)NC1c1cc2c(cc1Br)OCO2` (stereo unspecified), the Potency was “inactive”. In the case of `O=c1oc2ccc(C#CC3(O)CCCCC3)cc2cc1-n1cc(-c2ccsc2)nn1`, the Potency is reported as “inactive”. In the case of `O=C(CNC(=O)c1ccc2ccccc2c1)Nc1ncccc1O`, the Potency is reported as “inactive”. For `CCOCCCNc1c(CC)c(C)c(C#N)c2nc3ccccc3n12`, the Potency was 3.29 µM (active). In the case of `O=C(NCCN1CCCC(O)C1)c1cc(COc2c(F)cccc2F)on1` (stereo unspecified), the Potency is reported as “inactive”. In the case of `COc1ccc(Cl)cc1NC(=O)COc1ccc2c(c1)OCO2`, the Potency is reported as “inactive”. In the case of `Cc1ccc(NC(=O)CN(C)C(=O)Cn2nnc(-c3ccccc3)n2)cc1`, the Potency is reported as “inactive”. With `CC(C)c1ccc(OCC(O)Cn2cnc3ccccc32)cc1` (stereo unspecified) the Potency was 11.7 µM (active). In the case of `COC(=O)c1cn(C(=O)c2ccc(Cl)cc2)c2ccccc12`, the Potency is reported as “inactive”. For `CC(NC(=O)c1cc(=O)[nH]c2ccccc12)c1ccc(F)cc1F` (stereo unspecified), the Potency was “inactive”. For `Nc1nc(-c2ccccc2)cc(-c2ccccc2)n1`, the Potency was “inactive”. In the case of `CCCCc1nc2cc(C(=O)N3CCCCC3CCO)ccc2o1` (stereo unspecified), the Potency is reported as “inactive”. For `COc1cc(C2NC(=O)NC(c3ccccc3)=C2C(C)=O)c(Br)cc1OCC(N)=O` (stereo unspecified), the Potency was “inactive”. For `C#CCOCCOCCOCCNc1nc(N2CCN(C(=O)[C@H](CCCCN)n3cc(CCC(=O)O)nn3)CC2)nc(N2CCN(C(=O)[C@H](CCCCN)n3cc(CC(C)O)nn3)CC2)n1` (stereo partly specified), the Potency was “inactive”. With `CC1CCC(NC(=O)CNC(=O)c2ccc3ccccc3c2)CC1` (stereo unspecified) the Potency was “inactive”. In the case of `O=C(Nc1cn(-c2ccccc2)nc1-c1ccccc1)c1ccccc1`, the Potency is reported as “inactive”. For `COc1ccc(-n2c(C)cc(C(=O)CN3C(=O)NC4(CCc5ccccc54)C3=O)c2C)cc1` (stereo unspecified), the Potency was 4.15 µM (active). For `NC(=O)C1CCN(C(=O)c2ccc(F)c(S(=O)(=O)N3CCOCC3)c2)CC1`, the Potency was “inactive”. With `S=c1[nH]cc(-c2ccc(Cl)cc2)n1-c1ccccc1` the Potency was 1.85 µM (active). For `O=C(c1ccncc1)N1CCN(S(=O)(=O)c2cccc([N+](=O)[O-])c2)CC1`, the Potency was “inactive”. With `CCc1ccc(NC(=O)CCNS(=O)(=O)c2cccs2)cc1` the Potency was “inactive”. For `COc1cc(OC)cc(C(=O)NCC(=O)N2CCCCCCC2)c1`, the Potency was “inactive”. With `COCCOC(=O)C1=C(C)Nc2nc(C)nn2C1c1ccccc1` (stereo unspecified) the Potency was “inactive”. With `O=Cc1c(NCCCN2CCCC2=O)c2ccccc2[nH]c1=O` the Potency was “inactive”. With `CCOC(=O)C1CCN(C(=O)c2oc3ccc(S(=O)(=O)N4CCCCCC4)cc3c2C)CC1` the Potency was 11.7 µM (active). For `Cc1ccc2c(c1)N(CC(=O)N1CCC(C)CC1)C(=O)c1cccnc1O2`, the Potency was “inactive”. In the case of `CC1CN(C(=O)CCC(=O)NCc2cccnc2)c2ccccc2O1` (stereo unspecified), the Potency is reported as “inactive”. In the case of `Cc1nc(/N=C(\N)NC(=O)NC2CCCCC2)nc2ccccc12`, the Potency is reported as 2.94 µM (active). In the case of `Cc1cc(CN(C)C(=O)c2cc(COc3ccc(C)c(C)c3)on2)n[nH]1`, the Potency is reported as “inactive”. In the case of `OCC[C@H]1C[C@@H](O)[C@H](O)[C@]2(OCCCc3ccccc32)O1`, the Potency is reported as “inactive”. In the case of `CCOc1ccc(N2C(=O)CC(N(CCc3ccc(OC)c(OC)c3)C(=S)Nc3ccccc3)C2=O)cc1` (stereo unspecified), the Potency is reported as 10.4 µM (active). In the case of `COC(=O)c1ccccc1NC(=O)Cn1nc(C(F)(F)F)c2c1CCC2`, the Potency is reported as “inactive”. For `Cc1cccc(OP(=O)(Oc2cccc(C)c2)OC(c2ccccc2)C(F)(F)F)c1` (stereo unspecified), the Potency was 10.4 µM (active). With `O=S(=O)(NC1CCCCC1N1CCCCC1)c1ccc(Cl)cc1` (stereo unspecified) the Potency was “inactive”. With `COc1ccccc1C(=O)COC(=O)CNS(=O)(=O)c1ccc(NC(C)=O)cc1` the Potency was “inactive”. For `Cc1ccc(C)c(N2CCN(C(=O)CCc3nc4ccccc4[nH]3)CC2)c1`, the Potency was “inactive”. With `O=C(Nc1ncccc1O)c1ccc(C(=O)c2ccccc2)cc1` the Potency was 0.738 µM (active). With `Cc1ccc(S(=O)(=O)N2CCC(C(=O)N[C@@H](C)C(=O)NCc3ccco3)CC2)cc1` the Potency was “inactive”. With `COc1cc(/C=N/Nc2nc3ccccc3s2)ccc1O` the Potency was “inactive”. In the case of `Cc1ccc(C)n1C(Cc1ccccc1)C(=O)O` (stereo unspecified), the Potency is reported as “inactive”. With `CCN(CC)C(=O)COc1coc(CN2CCN(Cc3ccccc3)CC2)cc1=O` the Potency was “inactive”. With `NC1=NC[C@@H](Cc2ccc(O)cc2)N1CC1CCCCC1` the Potency was 6.57 µM (active). In the case of `C/C(=N\Nc1nncc2ccccc12)c1ccc(Cl)c([N+](=O)[O-])c1`, the Potency is reported as “inactive”. In the case of `O=C(CN1C(=O)S/C(=C\c2ccccc2Cl)C1=O)NC1C=CS(=O)(=O)C1` (stereo unspecified), the Potency is reported as “inactive”. For `CCn1c(SC(C)C(=O)Nc2ccc(N3CCOCC3)cc2)nnc1-c1ccco1` (stereo unspecified), the Potency was “inactive”.
